Source: PubChem BioAssay (NCATS)
Inconclusive results are not listed. Unmarked numbers belong to inactive results. The call rests on the fitted dose curve; in most records, active means well fitted inhibition curve with a large enough effect; inconclusive means small, poorly fitted or top-dose-only effect; inactive means flat fitted curve, though single readings scatter.

molecular target: Calcium and integrin-binding protein 1 (Homo sapiens) (UniProt Q99828); assay: Primary qHTS for Identification of Calcium Integrin Binding Protein 1 (CIB1) Competitor (AID 1508620); conditions: CIB1-GST / FITC-alphaIIb peptide fluorescence polarization; series mostly up to 114 µM; activity change, negative = inhibition: at the top concentration; further: top concentration of the series differs between compounds
Sequence (Q99828 whole entry, looked up): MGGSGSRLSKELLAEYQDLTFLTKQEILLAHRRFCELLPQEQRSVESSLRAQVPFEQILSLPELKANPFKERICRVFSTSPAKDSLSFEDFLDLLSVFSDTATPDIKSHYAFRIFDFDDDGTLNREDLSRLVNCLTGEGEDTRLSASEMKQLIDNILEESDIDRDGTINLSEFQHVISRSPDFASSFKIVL
How it was run: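 Fluorescence polarization competition: GST-tagged CIB1 (1 uM final) preincubated with compound 15 min at room temperature, then FITC-labelled alphaIIb peptide (100 nM final) added. After 15 min at room temperature, polarization read at Ex 480/Em 540.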
On the % scale 0 is the no-effect control and ±100 the full control effect.

In order of rising “activity change, negative = inhibition” value:
1. CCOC(=O)C1CCN(C(=O)C(C)(C)NC(=O)Nc2ccc([N+](=O)[O-])cc2)CC1  -18.8%
2. COC(=O)c1ccc(O)c2ncc(N(C)C)cc12  -18.1%
3. O=C1c2ccccc2NC(c2ccc(-c3ccc(F)cc3)o2)N1O (centres undefined)  -16.1%
4. Cc1ccc(CNc2ncnc3ccc(-c4sc(C)nc4C)cc23)o1  -14.2%
5. CCOC(=O)C1CCN(C(=O)C(C)(C)NC(=O)Nc2ccc3sccc3c2)CC1  -9.54%
6. CC(=O)N1CCN(C(=O)COC(=O)c2ccc([S+](C)(=O)[O-])c([N+](=O)[O-])c2)CC1  -7.43%
7. CC(=O)N1CCN(c2ccc(N)cc2)CC1  -5.73%
8. Cc1ccc(NS(=O)(=O)c2ccc3c(c2)CCC(=O)N3C)cc1Cl  -5.4%
9. COc1ccc(C2Nc3ccccc3C(=O)N2Cc2ccc(C)o2)cc1COc1c(C)cccc1C (centres undefined)  -5.03%
10. CC(C)(C)OC(=O)N1CCN(c2ccc(NCc3ccc(-c4ccc(C#N)cc4)s3)cc2)CC1  -4.58%
11. Cc1cc(NS(=O)(=O)CCNC(=O)Cc2ccc(Cl)c(Cl)c2)no1  -3.59%
12. CCC(O)(c1nnc(NCc2ccc3c(-c4ccc(F)cc4)cc(=O)oc3c2)o1)C(F)(F)F (centres undefined)  -3.39%
13. O=C(O)c1ccc(S(=O)(=O)N[C@H](Cc2c[nH]c3ccccc23)C(=O)O)cc1  -3.28%
14. C=CCNc1oc(C2CCCC2)nc1C#N  -3.27%
15. CCOC(=O)C1CCN(C(=O)C2(NC(=O)Nc3ccccc3Cl)CCC2)CC1  -2.76%
16. O=C(CNC(=O)c1ccccc1)OC(CCc1ccccc1)C(=O)Nc1cc(C(F)(F)F)ccc1Cl (centres undefined)  -2.73%
17. CC(C)(C)OC(=O)NCc1nnc(-c2cc3ccccc3[nH]2)o1  -2.65%
18. CCOC(=O)c1nc(NCc2ccccc2)sc1C  -2.45%
19. COC/C=C/c1cc(F)c(S(=O)(=O)N2CCN(S(=O)(=O)c3ccc4c(c3)OCCO4)CC2)cc1F  -2.4%
20. CC(C)(C)OC(=O)NCCOCCOCCOCCn1ncc2c1CCCC2NC(=O)c1ccccn1 (centres undefined)  -2.14%
21. Cc1ccc(C(=O)Nc2ccc(N3CCOCC3)cc2)cc1  -2.12%
22. Oc1ccc(CNCc2ccccc2F)c2cccnc12  -1.64%
23. Cc1cc(C)nc(NC(=S)N2CCN(c3nncs3)CC2)c1  -0.572%
24. NC(=O)C1CCN(c2ncc(-c3ccc(Cl)cc3)s2)CC1  -0.275%
25. O=C(CNC(=O)c1cccc(Cl)c1)OC(C(=O)Nc1cc(C(F)(F)F)ccc1Cl)c1ccccc1 (centres undefined)  -0.117%
26. Cc1cc(C)nc(NC(=S)N2CCN(c3ncnc4sccc34)CC2)c1  0.224%
27. O=[S+]([O-])(c1ccc2c(c1)OCCO2)N1CCN([S+](=O)([O-])c2ccc(F)cc2Cl)CC1  0.718%
28. Cc1ccsc1CNc1ncnc2ccc(-c3c(C)noc3C)cc12  0.78%
29. Cc1cccc(-n2cnc3cc(C(=O)N4CCCC4)ccc32)c1  0.905%
30. Cn1c(SCC(=O)c2cc3ccccc3o2)nnc1-c1ccccc1  1.04%
31. Nc1cccc(S(=O)(=O)N2CCN(S(=O)(=O)c3c(F)cccc3F)CC2)c1  1.36%
32. Cc1ccc(S(=O)(=O)N2CCN(c3nc(-c4ccco4)nc4ccccc34)CC2)cc1  1.71%
33. Cc1ccccc1C[C@H](C(=O)O)N1C(=O)c2ccc(C(=O)O)cc2C1=O  2.29%
34. COc1ccc(C2NC(=O)c3ccccc3N2)cc1COc1ccc(NC(C)=O)cc1 (centres undefined)  2.32%
35. Cc1cccc(NC(=O)c2cnn3c(C)cc(C)nc23)c1  2.65%
36. O=C(NCCc1ccccc1)C1CCN(c2nc(-c3ccc(Br)cc3)cs2)CC1  5.02%
37. O=C(O)c1ccc2c(c1)C(=O)N([C@]1(C(=O)O)CC1c1ccccc1)C2=O (some centres undefined)  6.55%
38. Cc1cc2c(s1)c1cnn(Cc3cccc(F)c3)c(=O)c1n2C  8.73%
39. Cc1ccc(CN(C)c2ncnc3ccc(-c4ccc(C#N)n4C)cc23)o1  17.4%
